# Results from PubChem BioAssay (NCATS).
# Inconclusive results are not listed. Activity calls are given as the source filed them. Unless noted, calls come from the whole dose curve; as a rule, active = well fitted curve in the direction sought with a large enough effect; inconclusive = small, poorly fitted or top-dose-only effect, or another doubt; inactive = no such curve, though single readings can be large; an effect the other way counts as inactive or inconclusive.
# Assays:
# [1] = qHTS to identify inhibitors of the type 1 interferon - major histocompatibility complex class I in skeletal muscle: primary screen against the NCATS Mechanism Interrogation Plate v5.0 (MIPE) Libary (AID 1347411);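 note: plate controls were vehicle for no effect and reference inhibitor for full effect; nearly all actives have a fitted effect of over 65% in size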
# How it was run: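 Immortalized human myoblasts (C25cl48) with HiBit knocked into endogenous HLA-B*08:01 were stimulated with 4 ng/ml IFN-beta and given compounds in 11-point 1:3 titration from 46 uM. After 24 h at 37 C, lytic HiBiT luminescence was read.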
# [2] = molecular target: Phospholipid hydroperoxide glutathione peroxidase GPX4 (Homo sapiens) (UniProt P36969); assay: Primary qHTS Assay for Inhibitors of Recombinant Selenoprotein Glutathione Peroxidase 4 (GPX4) (AID 1845192); conditions: outcome: dose series up to 50 µM unless noted; note: nearly all actives have a fitted effect of over 65% in size; for activity change, negative = inhibition: % is set by controls: 0 for no effect and ±100 for the full control effect
# How it was run: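 GR-coupled readout: 100 nM GR, 1 mM GSH, 0.5 mM NADPH; NADPH fluorescence (ex 340/em 450 nm) read at t=0 and after 15 min RT. GPX4 200 nM, preincubated 30 min with compound; substrate 0.5 mM CHP.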
# [3] = qHTS drug screen for cell cycle checkpoint inhibitors in PARPi-resistant BRCA-mutant ovarian cancer cell lines. (AID 1963452; calls by dose curve); conditions: PEO1/OlaR viability, CellTiter-Glo luminescence, 96 h, stronger effect = lower value
# How it was run: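 PEO1, PEO4 and PEO1/OlaR ovarian cancer cells, 600 per well, exposed 96 h at 37C to a dilution series. Viability read by CellTiter-Glo luminescence, normalized to DMSO and empty wells; activity summarized as Z-AUC.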
# [4] = Primary qHTS for inhibitors of nuclear receptor binding SET domain protein 2 (NSD2) in an isogenic RCH-ACV NSD2 p.E1099K mutant (9B) (AID 1645876); note: potency is the fitted concentration of half-maximal effect; nearly all actives have a fitted effect of over 70% in size
# [5] = Primary qHTS for inhibitors of nuclear receptor binding SET domain protein 2 (NSD2) in an RCH-ACV wild type WT cells (2C) (AID 1645877); note: potency is the fitted concentration of half-maximal effect; nearly all actives have a fitted effect of over 70% in size
# [6] = molecular target: Glutathione peroxidase 1 (Homo sapiens) (UniProt P07203); assay: Primary qHTS Assay for Inhibitors of Recombinant Selenoprotein Glutathione Peroxidase 1 (GPX1) (AID 1845191); note: nearly all actives have a fitted effect of over 65% in size
# How it was run: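 Recombinant GPX1 (10 nM final) was preincubated with compound for 30 min at room temperature, then reacted with 1 mM GSH, 0.5 mM CHP, 0.5 mM NADPH and 100 nM glutathione reductase; NADPH fluorescence (340/450 nm) was read at 0 and 15 min.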
# [7] = qHTS assay to identify inhibitors of the type 1 interferon - major histocompatibility complex class I in skeletal muscle: Counter screen cell viability and HiBit confirmation (AID 1347412); conditions: iHSKM muscle cells + IFN-b, HiBiT or CellTiter-Glo, 24 h; note: nearly all actives have a fitted effect of over 60% in size; note: potency is the fitted concentration of half-maximal effect; for activity change, negative = inhibition: % is set by controls: 0 for no effect and ±100 for the full control effect
# How it was run: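 CRISPR HLA-B*08:01-HiBit immortalized human myoblasts (C25cl48) stimulated with 4 ng/ml IFN-beta and compounds (12-point 1:3, top 46 uM final) for 24 h at 37 C. Duplicate plates read by HiBit lytic luminescence or CellTiter Glo ATP.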
# [8] = measured here: PEO1 parental Z-AUC
# Chain of Phospholipid hydroperoxide glutathione peroxidase GPX4 (Homo sapiens) (P36969 whole entry, looked up): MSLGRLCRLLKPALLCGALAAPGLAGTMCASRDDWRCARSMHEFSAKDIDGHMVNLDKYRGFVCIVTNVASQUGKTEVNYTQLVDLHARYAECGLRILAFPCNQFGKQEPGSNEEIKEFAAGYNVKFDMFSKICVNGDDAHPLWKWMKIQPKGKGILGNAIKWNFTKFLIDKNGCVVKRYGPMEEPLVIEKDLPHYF
# Chain of Glutathione peroxidase 1 (Homo sapiens) (P07203 whole entry, looked up): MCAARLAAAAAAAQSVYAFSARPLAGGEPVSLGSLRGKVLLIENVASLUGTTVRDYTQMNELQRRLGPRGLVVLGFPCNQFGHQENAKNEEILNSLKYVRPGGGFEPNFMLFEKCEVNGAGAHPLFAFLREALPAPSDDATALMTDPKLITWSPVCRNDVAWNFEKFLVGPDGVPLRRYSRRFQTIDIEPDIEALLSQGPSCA
SMILES,Potency [1],Potency [2],Z-AUC [3],"Z-AUC [3, 8]",Z-AUC ([3]; measured here: PEO4 Z-AUC),Potency [4],Potency [5],Potency [6],Potency ([7]; HiBiT),"activity change, negative = inhibition ([7]; Viability, at 45.9 µM (top of the series))"
CC(C)(c1ccc(OCC(O)CO)cc1)c1ccc(OCC(O)CCl)cc1 (centres undefined),inactive,inactive,1.33 (inactive),0.733,1.22,–,–,–,–,–
Cn1nccc1Nc1nccc(-c2cc3c(s2)C(C)(C)N(CCN2CCOCC2)C3=O)n1,inactive,inactive,-1.65 (inactive),-0.829,-0.419,–,–,–,–,–
CS(=O)(=O)c1ccc([C@@H](CC2CCCC2)C(=O)Nc2nccs2)cc1,inactive,inactive,0.78 (inactive),0.607,0.595,–,–,–,–,–
NC(=O)c1cnc2[nH]ccc2c1NC1C2CC3C[C@H]1CC(O)(C3)C2 (some centres undefined),–,inactive,0.584 (inactive),0.594,0.746,9.34 µM (active),9.34 µM (active),inactive,2.22 µM (active),-16.1% (inactive)
CO[C@H]1/C=C/O[C@@]2(C)Oc3c(C)c(O)c4c(O)c(c5c(c4c3C2=O)=NC2(CCN(CC(C)C)CC2)N=5)NC(=O)/C(C)=C/C=C/[C@H](C)[C@H](O)[C@@H](C)[C@@H](O)[C@@H](C)[C@H](OC(C)=O)[C@@H]1C,inactive,–,1.28 (inactive),0.697,0.909,–,–,inactive,–,–
COc1cc(-c2cn(C)c(=O)c3cnccc23)cc(OC)c1CN(C)C,inactive,–,1.5 (inactive),0.545,0.614,–,–,inactive,–,–
